Most compounds without a hit are left out; they make up all but 1.3% or so of the library.
AGP1 TOR yeast = modulators of TOR pathway AGP1-GFP in S. cerevisiae; S. cerevisiae AGP1-GFP multiplex flow cytometry, 3 h; GFP as percent of DMSO wells; GFP response vs DMSO, % at 10 µM; 320,000 compounds, 0.02% hits;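 active = GFP response relative to DMSO above a set limit, near screen average plus 3 SD, cut at about 150% in these data; inconclusive = fewer than 70 cells counted for the yeast strain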;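 also: median GFP channel fluorescence of the gated AGP1 strain per well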
LAP4 TOR yeast = yeast TOR pathway LAP4-GFP modulation; GFP response vs DMSO, % at 10 µM; 320,000 compounds, 0.34% hits; S. cerevisiae LAP4-GFP multiplex, flow cytometry GFP, 3 h; median GFP as percent of DMSO wells; AID 2023;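 active = GFP response vs DMSO above a set limit, about the screen mean plus 3 SD, cut at about 150% in these data; inconclusive = under 70 cell events counted for the yeast strain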
RPL19A TOR yeast = alters RPL19A-GFP fluorescence in TOR pathway yeast screen; percent response vs DMSO, % at 10 µM; 330,000 compounds, 0.3% hits; AID 2025; S. cerevisiae RPL19A-GFP strain, flow cytometry, 3 h; active compounds read low;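 active = percent response vs DMSO below 50%; inconclusive = fewer than 70 events counted for the yeast strain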;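 also: median channel GFP fluorescence of the barcoded RPL19A-GFP strain; ratio of sample median GFP to plate DMSO average so 100% = DMSO; lower means less RPL19A-GFP as with rapamycin TOR inhibition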
CIT2-GFP yeast = modulators of TOR pathway CIT2-GFP in S. cerevisiae; S. cerevisiae CIT2-GFP strain, flow cytometry, 3 h; 100 means same as DMSO wells; GFP response vs DMSO, % at 10 µM; 320,000 compounds, 0.065% hits; AID 2029;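 active = GFP response relative to DMSO above a set limit, near the screen mean plus 3 SD, cut at about 150% in these data; inconclusive = Fewer than 70 cells measured for a yeast strain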;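 also: ratio of well median GFP fluorescence to mean of DMSO wells on the plate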
MEP2-GFP yeast = modulators of TOR pathway MEP2-GFP in S. cerevisiae | S. cerevisiae MEP2-GFP strain, flow cytometry GFP, 3 h; 100% = DMSO control level | 330,000 compounds, 0.51% hits | AID 2016 | GFP response vs DMSO, % at 10 µM;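 active = GFP response versus DMSO above a set limit, roughly screen mean plus 3 SD, cut at about 180% in these data; inconclusive = fewer than 70 cells counted for a yeast strain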;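 also: median GFP fluorescence of the barcode-gated MEP2-GFP cells per well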
Efflux pump inh = inhibitors of Candida antifungal efflux pumps expressed in yeast; 330,000 compounds, 0.44% hits; AID 485275; S. cerevisiae Candida pump triplex, Nile Red efflux; inhibition, % at 10 µM;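 active = plate passing quality check with inhibition over a set limit, or well fluorescence over plate mean plus 4 SD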;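 also: Nile Red retained in pooled yeast measured as flow cytometry median fluorescence; 0% = buffer negative control and 100% = Enniatin B positive control; higher means more Nile Red kept so more efflux inhibition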
Starred values were filed as active, the others as inactive; u = inconclusive; x = no result shown; [ ] = dose if it differs, or a comment.

SMILES | AGP1 TOR yeast | LAP4 TOR yeast | RPL19A TOR yeast | CIT2-GFP yeast | MEP2-GFP yeast | Efflux pump inh
COc1cc([N+](=O)[O-])c2ncsc2c1 | 103 | 101 | 102 | 102 | 104 | 0
COc1ccc(NC(=O)CC2S/C(=N\c3nccs3)N(C)C2=O)cc1 (configuration not stated) | 101 | 93 | 103 | 97 | 94 | 0
COc1ccc(-c2csc(N(CC(C)C)C(=O)c3ccco3)n2)cc1 | 150* | 100 | 110 | 100 | 106 | 0
Cc1ccc(C(=O)N/N=C\c2ccc([N+](=O)[O-])s2)cn1 | 21 | 75 | 49*[may fluoresce violet] | u | 311*[may fluoresce violet] | 0
COc1cccc(C(C(=O)NC(C)(C)C)N(CCc2ccccc2)C(=O)CCC(=O)Nc2cc(C)on2)c1OC (configuration not stated) | 108 | 100 | 100 | 113 | 102 | 0
Cc1ccc(C(=O)OCC(=O)Nc2ccc3c(c2)OCO3)o1 | 21 | 105 | 65 | u | 491*[may fluoresce violet] | 0
O=C(COc1ccccc1)NCC(=O)N/N=C/c1ccc(Br)cc1 | 104 | 101 | 99 | 111 | 98 | 0
O=C(O)c1cccc(NC(=O)c2ccc3c(c2)C(=O)N(c2ccccc2)C3=O)c1 | u | 50 | 86 | u | 376*[may fluoresce violet] | 0
COc1ccc(CCNC(=O)CN(CCc2ccccc2)S(C)(=O)=O)cc1OC | 98 | 96 | 94 | 105 | 101 | 0
c1ccc(COc2ccc(Oc3nc(N4CCCCC4)nc(N4CCOCC4)n3)nn2)cc1 | 103 | 105 | 98 | 108 | 103 | 0
COc1ccc2[nH]cc(C=O)c2c1 | 102 | 109 | 104 | 104 | 100 | 0
O=S1(=O)CCOCCN1Cc1ccc(Cl)cc1Cl | 105 | 98 | 102 | 103 | 104 | 0
Cc1cc(C)c2sc(NC(=O)c3ccc([N+](=O)[O-])o3)nc2c1 | 18 | 194*[may fluoresce violet] | 94 | u | 156 | 0
O=C(NCCCN1CCCC1=O)c1cncc(Br)c1 | 84 | 88 | 84 | 86 | 94 | 0
NC(=O)C1CCN(c2nc(-c3ccccc3Br)cs2)CC1 | x | x | x | x | x | 0
CC1(C)CC[C@]2(C(=O)O)CC[C@]3(C)C(=CC[C@@H]4[C@@]5(C)CC[C@H](O)C(C)(C)[C@@H]5CC[C@]43C)[C@@H]2C1 | 93 | 99 | 95 | 85 | 101 | 0
Cc1ccc(C(=O)N/C(=C/c2ccco2)C(=O)N2CCOCC2)cc1 | 130 | 174* | 94 | 120 | 164 | 0
O=C(Nc1ccc(Cl)c(Cl)c1)N(CCCN1CCOCC1)Cc1cccnc1 | 19 | 91 | 50*[may fluoresce violet] | u | 180*[may fluoresce violet] | 0
O=[N+]([O-])c1ccccc1-c1ccc(/C=N/n2cnnc2)o1 | 116 | 111 | 110 | 100 | 112 | 0
Oc1ccc(Cl)cc1CNCc1ccc(C(F)(F)F)cc1 | 106 | 97 | 97 | 103 | 107 | 0
Cc1cc(C)cc(-c2nnc(SCC(=O)c3ccc4c(c3)OCCO4)o2)c1 | 97 | 102 | 102 | 96 | 104 | 0
CCc1ccc(-c2cnc3nc[nH]c(=O)c3n2)cc1 | 107 | 108 | 97 | 108 | 99 | 0
COc1ccc(Cc2nnc(NC(=O)c3ccccc3F)s2)cc1 | 155* | 294* | 74 | 141 | 914* | 0
O=C(NCc1n[nH]c(=S)n1-c1cccc(C(F)(F)F)c1)c1ccc(S(=O)(=O)N2CCCCC2)cc1 | u | 59 | 26*[may fluoresce violet] | u | 221*[may fluoresce violet] | 0
CC1CC(C)CN(C(=O)C2CCN(S(=O)(=O)c3c(Cl)cccc3Cl)CC2)C1 (configuration not stated) | 91 | 78 | 77 | 95 | 89 | 0
SMILES | AGP1 TOR yeast | LAP4 TOR yeast | RPL19A TOR yeast | CIT2-GFP yeast | MEP2-GFP yeast | Efflux pump inh
Cc1ccccc1OC1CCN(C(=O)C2CCC(=O)N(C3CCCC3)C2)CC1 (configuration not stated) | 105 | 156* | 88 | 100 | 99 | 0
CC1CN(c2nc(-c3ccc(Br)cc3)nnc2-c2ccccc2)CC(C)N1 (configuration not stated) | x | 113 | 29*[may fluoresce violet] | u | 496*[may fluoresce violet] | 0
CCOC(=O)c1[nH]c2ccc(C)cc2c1NC(=O)CN1CCCCC1 | 94 | 92 | 91 | 100 | 99 | 0
Cc1cccc(CNC(=O)CCn2ccc3cc(S(=O)(=O)N4CCCC4)ccc32)c1 | u | 67 | 17*[may fluoresce violet] | u | 161 | 0
CCCCOC(=O)c1ccc(NC(=S)NC(=O)c2c(Cl)cnn2C)cc1 | 101 | 102 | 104 | 101 | 105 | 0
N=c1c(C(=O)NCCN2CCOCC2)cc2c(=O)n3ccccc3nc2n1Cc1ccc(F)cc1 | 15 | 80 | 28*[may fluoresce violet] | u | 140 | 0
CC1CCCN(S(=O)(=O)c2cccc(-c3cn4cccnc4n3)c2)C1 (configuration not stated) | x | 84 | 61 | u | 177*[may fluoresce violet] | 0
CCCc1cc(=O)oc2cc(C)cc(OCC(=O)Nc3ccc(CN4CCOCC4)cc3)c12 | u | 61 | 28*[may fluoresce violet] | u | 271*[may fluoresce violet] | 1
C/C(=N\NC(=O)c1nonc1N)c1cccs1 | 101 | 127 | 102 | 99 | 233* | 0
CCOc1ccc2noc3c2c1C(=O)c1ccccc1-3 | 103 | 247* | 92 | 121 | 163 | 0
Cc1ccc(C)c(NC(=O)Cn2ccn(-c3ccc4c(c3)OCO4)c(=O)c2=O)c1 | 117 | 119 | 111 | 109 | 115 | 0
COc1cccc(-c2cc(C(F)(F)F)nc(N3CCOCC3)n2)c1 | 110 | 108 | 106 | 108 | 111 | 0
Cc1cccc(NC(=O)CS(=O)(=O)c2cn(CC(=O)N3CCOCC3)c3ccccc23)c1 | u | 70 | 43*[may fluoresce violet] | u | 187*[may fluoresce violet] | 0
Cc1noc(NS(=O)(=O)c2ccc(NC(=O)c3cccc(S(=O)(=O)Nc4ccccc4F)c3)cc2)c1C | 104 | 102 | 100 | 103 | 105 | 0
O=C(NCCCN1CCOCC1)C(=O)N/N=C/c1ccc2c(c1)OCO2 | u | 105 | 47*[may fluoresce violet] | u | 298*[may fluoresce violet] | 1
Cc1ccc(/C=C/C(=O)N2CC(C)CC(C)C2)o1 (configuration not stated) | 32 | 127 | x | 112 | 275* | 0
NC(=O)c1nsc(C(=O)N(c2ccccc2)C(C(=O)NCc2ccc(F)cc2)c2ccc(O)cc2)c1N (configuration not stated) | 97 | 106 | 93 | 102 | 93 | 0
Cc1cc(C)c2nc(NC(=O)c3ccc([N+](=O)[O-])o3)sc2c1 | 88 | 81 | 100 | 93 | 97 | 0
O=C(CN1CCCC1)Nc1cc(C(F)(F)F)cc(C(F)(F)F)c1 | 131 | 151* | 90 | 98 | 125 | 0
O=C(COc1ccccc1[N+](=O)[O-])Nc1ccc(Br)cc1 | 21 | 89 | 56 | u | 605*[may fluoresce violet] | 0
Cc1ccc(C(=O)NC(=S)NCc2ccccc2)cc1Br | 103 | 118 | 97 | 102 | 103 | 0

Screens from PubChem.
